Experiment [1] in a line: Quantitative High-Throughput drug screen in 47 multiple myeloma cell lines against the NCATS MIPE library collection: EJM_DSMZ cell viability assay (AID 1918926; further: nearly all actives have a fitted effect of over 30% in size). In short, it runs like this:
(§1)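 Primary qHTS used for cherry-picking: cells at 500/well, library compounds for 48 h (37C, 5% CO2), luminescent ATP assay.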

Experiment [2] in a line: Quantitative High-Throughput drug screen in 47 multiple myeloma cell lines against the NCATS MIPE library collection: AMO1_DSMZ cell viability assay (AID 1918927; further: nearly all actives have a fitted effect of over 30% in size). In short, it runs like this:
as §1

Experiment [3] can be described thus: Quantitative High-Throughput drug screen in 47 multiple myeloma cell lines against the NCATS MIPE library collection: ARP1_JJKsccF8 cell viability assay (AID 1918928; further: nearly all actives have a fitted effect of over 40% in size). In short, it runs like this:
(§2)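 500 cells/well; MIPE 4.0 library pinned in; 48 h, 37 °C, 5% CO2; CellTiter-Glo ATP luminescence. Controls: DMSO = 100% viability, medium only = 0%.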

The nature of experiment [4]: Quantitative High-Throughput drug screen in 47 multiple myeloma cell lines against the NCATS MIPE library collection: ARD_JJKsccE7 cell viability assay (AID 1918929). In short, it runs like this: as §1
Experiment [5] can be described thus: Quantitative High-Throughput drug screen in 47 multiple myeloma cell lines against the NCATS MIPE library collection: KMM1_JCRB cell viability assay (AID 1918960). Further: nearly all actives have a fitted effect of over 30% in size. In short, it runs like this: as §2
A short description of experiment [6]: Quantitative High-Throughput drug screen in 47 multiple myeloma cell lines against the NCATS MIPE library collection: FR4_PLB cell viability assay (AID 1918924; further: nearly all actives have a fitted effect of over 35% in size). An outline of the steps:
(§3)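 Myeloma cells (500 per well) were exposed to MIPE 4.0 compounds by pin transfer and incubated 48 hours at 37C, 5% CO2. Viability was read as ATP by CellTiter-Glo luminescence, normalised to DMSO (100%) and media-only (0%) wells.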

Experiment [7] can be described thus: Quantitative High-Throughput drug screen in 47 multiple myeloma cell lines against the NCATS MIPE library collection: Delta47_JCRB cell viability assay (AID 1918925; further: nearly all actives have a fitted effect of over 45% in size). In short, it runs like this: as §1
Experiment [8] is described as follows: Quantitative High-Throughput drug screen in 47 multiple myeloma cell lines against the NCATS MIPE library collection: Karpas620_DSMZ cell viability assay (AID 1918959). Further: nearly all actives have a fitted effect of over 30% in size. In short, it runs like this:
as §3

Records with an inconclusive call do not appear. Activity calls are given as the source filed them. The call rests on the fitted dose curve; in most records, active means well fitted cell-killing curve with a large enough effect; inconclusive means small, poorly fitted or top-dose-only effect, or effect the other way; inactive means no such curve, though single readings can be large or run the other way.
Potency means the concentration at half of the fitted maximal effect.

`COC(=O)[C@@H]1[C@H]2C[C@@H]3c4[nH]c5ccccc5c4CCN3C[C@@H]2CC[C@@H]1O`: the Potency entry in experiment [1], in experiment [2], in experiment [3], in experiment [4] and in experiment [5] was “inactive” each time.

Consider `CCOC(=O)N1CCN([N+]([O-])=NOc2ccc([N+](=O)[O-])cc2C#N)CC1`, for which the Potency in experiment [6] is 0.743 µM (active); in experiment [2], 1.05 µM (active); in experiment [3], 1.05 µM (active); in experiment [4], 0.833 µM (active); in experiment [5] it was 1.18 µM (active).

For the molecule `Cn1cc(C=CC(=O)c2cccc(F)c2)cc1C=CC(=O)NO`, the Potency in experiment [7] was 18.7 µM (active); in experiment [2], 18.7 µM (active); in experiment [8] it was 13.2 µM (active); in experiment [5], 16.6 µM (active).

As to `CON=C(C(=O)N[C@@H]1C(=O)N2C(C(=O)O)=C(Cn3ccc(=N)n3CCO)CS[C@H]12)c1csc(N)n1`, the Potency entry in experiment [6], in experiment [1], in experiment [2], in experiment [8] and in experiment [5] was “inactive” in each case.

As to `Cc1cn([C@@H]2O[C@H](CO)[C@@H](O)[C@H]2F)c(=O)[nH]c1=O`, the Potency result in experiment [7], in experiment [1], in experiment [2], in experiment [4] and in experiment [8] was “inactive” in each case.

With `C#CCC(Cc1cnc2nc(N)nc(N)c2n1)c1ccc(C(=O)N[C@@H](CCC(=O)O)C(=O)O)cc1` (some centres undefined), the Potency result in experiment [7], in experiment [2] and in experiment [8] was “inactive” throughout.

For `COC(=O)C=CC(=O)OC`, the Potency result in experiment [2] and in experiment [8] was “inactive” in each case. Moreover, the Potency in experiment [4] is 1.18 µM (active).

For the molecule `CC(C=CC1=C(C)CCCC1(C)C)=CC=CC(C)=CC(=O)Nc1ccc(O)cc1`, the Potency in experiment [6] is 9.59 µM (active); in experiment [1], 8.55 µM (active); in experiment [2] it was 3.4 µM (active); in experiment [4] it was 8.55 µM (active); in experiment [8] it was 6.05 µM (active).

Take `C=C1CCC2[C@](C)(CO)C(O)CC[C@]2(C)C1CC=C1C(=O)OCC1O` (some centres undefined): the Potency entry in experiment [7], in experiment [1], in experiment [3], in experiment [4], in experiment [8] and in experiment [5] was “inactive” each time.

As for `CS[C@H]1SC[C@@H]2C(=O)N(C)[C@H](C(C)C)C(=O)OC[C@H](NC(=O)c3cnc4ccccc4n3)C(=O)N[C@H](C)C(=O)N(C)[C@@H]1C(=O)N(C)[C@H](C(C)C)C(=O)OC[C@H](NC(=O)c1cnc3ccccc3n1)C(=O)N[C@H](C)C(=O)N2C`, the Potency in experiment [6] is 0.0042 µM (active); in experiment [1], 0.0059 µM (active); in experiment [3], 0.0033 µM (active); in experiment [8], 0.001 µM (active).

Take `COc1ccc(S(=O)(=O)Nc2cc(-c3c(O)ccc4ccccc34)c(O)c3ccccc23)cc1`: the Potency in experiment [7] was 9.35 µM (active); in experiment [1], 23.5 µM (active); in experiment [2], 14.8 µM (active); in experiment [3], 11.8 µM (active); in experiment [4], 5.26 µM (active); in experiment [8], 1.66 µM (active).

In the case of `COc1ccc(CCC(=O)c2c(O)cc(O[C@@H]3O[C@H](CO)[C@@H](O)[C@H](O)[C@@H]3O[C@@H]3O[C@@H](C)[C@H](O)[C@@H](O)[C@@H]3O)cc2O)cc1O`, the Potency entry in experiment [1], in experiment [2], in experiment [4] and in experiment [8] was “inactive” each time.

Regarding `Cc1nc(NC(=O)N2CCC[C@@H]2C(N)=O)sc1-c1ccnc(C(C)(C)C(F)(F)F)c1`, the Potency in experiment [7] is 1.66 µM (active); in experiment [3], 0.418 µM (active).

With `COC(=O)[C@@H]1CC2=CC(=O)CC[C@]2(C)[C@@]23O[C@@H]2C[C@@]2(C)[C@H](CC[C@@]24CCC(=O)O4)[C@@H]13`, the Potency entry in experiment [6], in experiment [1], in experiment [2], in experiment [4], in experiment [8] and in experiment [5] was “inactive” each time.

`CC1(C)[C@H](O[C@H]2O[C@H](C(=O)O)[C@@H](O)[C@H](O)[C@H]2O[C@@H]2O[C@H](C(=O)O)[C@@H](O)[C@H](O)[C@H]2O)CC[C@@]2(C)[C@H]1CC[C@]1(C)[C@H]2C(=O)C=C2[C@H]3C[C@@](C)(C(=O)O)CC[C@]3(C)CC[C@]21C`: the Potency entry in experiment [7], in experiment [2], in experiment [3], in experiment [8] and in experiment [5] was “inactive” in each case.

With `CON=C(C(=O)N[C@@H]1C(=O)N2C(C(=O)O)=C(CSC(=O)c3ccco3)CS[C@H]12)c1csc(N)n1`, the Potency entry in experiment [6], in experiment [1], in experiment [2], in experiment [8] and in experiment [5] was “inactive” throughout.

Turning to `N#CC(=C(O)c1ccc(Cl)cc1Cl)c1nc2cc(Cl)ccc2c(=O)[nH]1`, the Potency entry in experiment [1], in experiment [3], in experiment [4] and in experiment [5] was “inactive” throughout. In addition, the Potency in experiment [2] is 1.05 µM (active).

Consider `CCN1CCN(C(=O)N[C@H](C(=O)N[C@@H]2C(=O)N3C(C(=O)O)=C(CSc4nnnn4C)CS[C@@H]23)c2ccc(O)cc2)C(=O)C1=O`, for which the Potency result in experiment [7], in experiment [1], in experiment [2], in experiment [3], in experiment [4] and in experiment [5] was “inactive” throughout.

With `C[C@](Cc1c[nH]c2ccccc12)(NC(=O)OC1C2CC3CC(C2)CC1C3)C(=O)NC[C@H](NC(=O)CCC(=O)O)c1ccccc1` (some centres undefined), the Potency result in experiment [6], in experiment [1] and in experiment [3] was “inactive” throughout.

Regarding `C[C@H]1O[C@H](O[C@H]2[C@H](O)[C@@H](O)[C@@H](O[C@H]3[C@H](O)[C@@H](O)C(O)O[C@H]3CO)O[C@H]2CO)[C@H](O)[C@@H](O)[C@H]1N[C@H]1C=C(CO)[C@@H](O)[C@H](O)[C@@H]1O` (some centres undefined), the Potency result in experiment [6], in experiment [1] and in experiment [3] was “inactive” each time.

As to `CCCCCCCCCCCC(CC1OC(=O)C1CCCCCC)OC(=O)C(CC(C)C)NC=O` (centres undefined), the Potency result in experiment [1], in experiment [2], in experiment [3], in experiment [4], in experiment [8] and in experiment [5] was “inactive” throughout.

Turning to `C[C@]12C=CC(=O)N[C@@H]1CC[C@H]1[C@H]3CC[C@@H](C(=O)Nc4cc(C(F)(F)F)ccc4C(F)(F)F)[C@@]3(C)CC[C@@H]12`, in experiment [6], the Potency was 18.7 µM (active). Also, the Potency result in experiment [2], in experiment [8] and in experiment [5] was “inactive” each time.

Consider `CCNC(=O)c1cc2c(-c3cc(OCCN4CCCC4)c(Cl)cc3Cl)nc(N)nc2s1`, for which the Potency was 1.48 µM (active) in experiment [6]; 2.09 µM (active) in experiment [1]; 0.935 µM (active) in experiment [2]; 0.526 µM (active) in experiment [4]; 1.05 µM (active) in experiment [8]; 0.59 µM (active) in experiment [5].

`CC(=O)NC(CS)C(=O)O` (centres undefined): the Potency result in experiment [7], in experiment [1] and in experiment [4] was “inactive” throughout.

As for `Cc1[nH]c(C=C2C(=O)Nc3ccccc32)c(C)c1CCC(=O)O`, the Potency in experiment [1] is 5.9 µM (active); in experiment [2] it was 1.48 µM (active); in experiment [4], 20.9 µM (active); in experiment [8], 18.7 µM (active); in experiment [5] it was 13.2 µM (active).

On to `CN[C@H](CC(C)C)C(=O)N[C@H]1C(=O)N[C@@H](CC(N)=O)C(=O)N[C@@H]2C(=O)N[C@H]3C(=O)N[C@H](C(=O)N[C@H](C(=O)O)c4cc(O)cc(O)c4-c4cc3ccc4O)[C@H](O)c3ccc(c(Cl)c3)Oc3cc2cc(c3O[C@@H]2O[C@H](CO)[C@@H](O)[C@H](O)[C@@H]2O[C@H]2C[C@](C)(N)[C@H](O)[C@H](C)O2)Oc2ccc(cc2Cl)[C@H]1O`, for which the Potency entry in experiment [6], in experiment [1], in experiment [2] and in experiment [8] was “inactive” in each case. For the same molecule, the Potency in experiment [4] was 0.0023 µM (active).

`N=c1ccn2c(n1)O[C@H]1[C@@H](O)[C@@H](CO)O[C@H]12`: the Potency result in experiment [6] and in experiment [1] was “inactive” each time. Besides, the Potency in experiment [3] was 0.332 µM (active); in experiment [8], 16.6 µM (active); in experiment [5], 10.5 µM (active).

As to `O=C(NNC(=O)c1ccc(CNS(=O)(=O)c2ccc(F)c(Cl)c2)cc1)c1ccccc1`, the Potency entry in experiment [6], in experiment [1], in experiment [2], in experiment [4], in experiment [8] and in experiment [5] was “inactive” throughout.

As to `C=C1C[C@@]2(O)O[C@@]3(C[C@H]2C(C)C)[C@H](C)CC[C@H]13`, the Potency result in experiment [7], in experiment [1], in experiment [2], in experiment [3], in experiment [4] and in experiment [8] was “inactive” each time.

On to `C[C@]12CC[C@@H]3c4ccc(O)cc4CC[C@H]3[C@H]1CC[C@H]2O`, for which the Potency in experiment [6] was 16.6 µM (active); in experiment [2] it was 14.8 µM (active); in experiment [8], 4.18 µM (active).

(Values after PubChem BioAssay (NCATS).)
